# FXIIa mix inh – inhibitors of human coagulation factor XIIa, pooled mixtures. P00748. purified FXIIa, fluorogenic substrate. AID 684. inhibition, % at 5 µM. 0.2% of 62,000 active;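 also: 0% = enzyme without compound and 100% = no enzyme blank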
# D1 allo mod – allosterically modulates the human D1 dopamine receptor; P21728; HEK293 D1, CRE-luciferase, dopamine EC30 potentiation; actives deviate in either direction; B-score at 10 µM; 5.9% of 58,000 active; AID 641;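 active = luminescence count or its row- and column-corrected plate score outside the 99.7% band of the plate's sample wells, on either side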
# FXIa inh mix – inhibitors of human coagulation factor XIa, pooled mixtures | inhibition, % at 5 µM | 0.19% of 62,000 active | P03951 | AID 680 | purified FXIa, fluorogenic substrate;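 also: each value is inhibition by a whole ten-compound pool holding the compound; 0% = enzyme with no mixture and 100% = wells lacking enzyme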
# M1 ag – M1 muscarinic receptor agonism; CHO-M1 cells, Fluo-4 calcium fluorescence, agonist mode; hits give high values; B-score at 10 µM; 3% of 64,000 active; AID 626;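 active = fluorescence rise, raw or as B-score row- and column-corrected plate score, outside the 99.7% band of its plate's samples, either direction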
# M1 antag – antagonists of rat M1 muscarinic receptor; 3.4% of 64,000 active; B-score at 10 µM; CHO-M1 cells, Fluo-4 calcium, ACh EC80 antagonist mode; hits give low values; P08482;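 active = calcium fluorescence response, raw or row-and-column corrected B-score, differing from the plate sample mean either way at a set confidence level, mostly lower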
# Target sequence (P08482 whole entry, looked up): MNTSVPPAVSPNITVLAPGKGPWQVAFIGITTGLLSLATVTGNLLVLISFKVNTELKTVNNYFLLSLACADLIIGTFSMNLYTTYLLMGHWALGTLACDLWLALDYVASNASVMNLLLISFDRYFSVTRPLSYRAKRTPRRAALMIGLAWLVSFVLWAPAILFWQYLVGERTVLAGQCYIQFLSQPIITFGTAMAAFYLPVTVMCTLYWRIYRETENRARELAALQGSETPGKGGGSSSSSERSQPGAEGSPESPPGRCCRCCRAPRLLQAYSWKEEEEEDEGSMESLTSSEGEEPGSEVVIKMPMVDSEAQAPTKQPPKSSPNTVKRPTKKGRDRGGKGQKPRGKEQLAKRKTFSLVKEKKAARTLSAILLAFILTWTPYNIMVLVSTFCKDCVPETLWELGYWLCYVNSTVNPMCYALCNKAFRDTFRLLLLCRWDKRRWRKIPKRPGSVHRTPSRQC
# DAT uptake mod – modulates human dopamine transporter uptake under cocaine | AID 449768 | 1.3% of 110,000 active | Q01959 | B-score at 10 µM | LLC-PK1 hDAT cells, [14C]-dopamine uptake with cocaine IC80; actives deviate in either direction;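 active = Z score or B-score, a plate-position-corrected score, falls beyond the plate's 99.7% confidence bounds, in either direction; inactive = both scores lie inside the 99.7% bounds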;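 also: scored against the spread of the other compound wells on the same plate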
# D1 PAM confirm – confirmation of human D1 dopamine receptor allosteric modulators | luminescence at 10 µM | 88% of 2,200 active | HEK293 D1 CRE-luciferase, dopamine EC30 potentiation; hits give high values | shares compounds with D1 allo mod;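 active = luminescence in either of two replicates above the same-plate mean plus 3 SD of the low-dose dopamine control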
# D1 ag no DA – secondary test of D1 modulators: activity without dopamine; shares compounds with D1 allo mod; HEK293 D1 CRE-luciferase, luminescence, no dopamine; hits give high values; luminescence at 10 µM; 0.8% of 1,900 active; AID 646; in the data active = luminescence above about 3900
# Isoprot counter – counter-screen for D1 modulators: isoproterenol response in HEK293 cells; 63% of 2,200 active; shares compounds with D1 allo mod; HEK293 D1 CRE-luciferase, isoproterenol EC30 counter-screen; calls only at 10 µM; AID 647;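 active = luminescence in either replicate above plate mean of wells with a partly effective reference agonist dose plus 3 SD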;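 also: isoproterenol raises cAMP through native beta-adrenoceptor Gs so signal bypasses D1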
# * hit, by the source's call; i = inactive; nt = no result shown; + = active, no number. The list is not random: actives were taken first. Their share in the collection is about 7.4%. Rule as the data show it, unless noted: active = inhibition above about 20% (passing the limit was not always enough); inactive = the rest.
SMILES,FXIIa mix inh,D1 allo mod,FXIa inh mix,M1 ag,M1 antag,DAT uptake mod,D1 PAM confirm,D1 ag no DA,Isoprot counter
CSc1ccccc1C(=O)NCCCOC(C)C,nt,nt,nt,nt,nt,0.015,nt,nt,nt
C=CCN(CC(=O)NCc1ccccc1)C(=O)c1csnn1,3,3*,3,0.28,-2.2,-1.8,6904,1720,i
CN(C[C@H](Cc1ccccc1)N(C[C@@H](Cc1cccc2ccccc12)N(CCc1ccccc1)N=O)N=O)N=O,nt,nt,nt,nt,nt,0.34,nt,nt,nt
COCCCNC(=O)c1cc2c(=O)n3cccc(C)c3nc2n(C(C)C)c1=N,-12,0.0024,-57,0.53,-0.5,0.27,nt,nt,nt
CCOc1ccc(OCC)c2sc(C)nc12,-6,11*,8,0.12,0.56,-0.46,20256*,1572,+
COc1ccc(Cc2nnc(NC(=O)Cc3cccs3)s2)cc1OC,nt,17*,nt,-0.62,0.51,0.022,27116*,1544,+
CC1CN(Cc2cc(=O)n3ccsc3n2)CC(C)O1 (configuration not stated),-1,1.3,0,-0.28,0.0028,-0.49,nt,nt,nt
CS(=O)(=O)N(CCc1ccccc1)CC(=O)N1CCN(c2ccc(F)cc2)CC1,nt,nt,nt,nt,nt,-0.88,nt,nt,nt
COc1cc(NC(=O)COc2ccc(F)cc2)nc(OC)n1,-21,-0.27,4,0.39,-0.13,0.013,nt,nt,nt
COc1ccc(-c2nc(CSCC(=O)N3CCN(c4cccc(C)c4)C(C)C3)c(C)o2)cc1OC (configuration not stated),-28,12*,9,0.14,0.0007,nt,12288*,nt,+
c1csc(Cc2nn3c(-c4n[nH]c5c4CCC5)nnc3s2)c1,-3,3.4*,-3,0.47,-0.52,0.053,8576*,1600,+
CCOc1cc(C(=S)N2CCCCC2)ccc1OS(=O)(=O)c1ccc(Cl)cc1,nt,nt,nt,nt,nt,-0.26,nt,nt,nt
CN(Cc1ccccc1)c1nc2c(c(=O)[nH]c(=O)n2C)n1CCCc1ccccc1,3,5.1*,1,1.1,-1.3,0.7,12224*,1632,+
Cn1c(=NC(=O)CSCC(=O)N2CCCC2)sc2ccccc21,6,0.97,3,-0.26,-0.25,-1.5,nt,nt,nt
O=C1c2ccccc2S(=O)(=O)c2cc(C(=O)N3CCCC3)ccc21,nt,nt,nt,nt,nt,0.016,nt,nt,nt
CC1(C)Cc2c(C#N)c(SCCC#N)nc(N3CCOCC3)c2CS1,4,5.5*,10,0.14,1.6,1.6,12904*,1588,+
Cc1nc2ccccn2c1/C(O)=C1\C(=O)C(=O)N(CCN2CCOCC2)C1c1ccncc1 (configuration not stated),37,-0.09,-1,-1.5,-0.39,-0.65,nt,nt,nt
Cc1ccccc1-n1c(=O)cc(NCc2ccc3c(c2)OCO3)[nH]c1=O,3,0.92,9,0.044,-0.12,-0.0026,nt,nt,nt
CCNc1nc(SCc2ccccc2)nc(N2CCOCC2)n1,7,23*,0,0.7,-0.55,0.0025,17404*,nt,+
O=C(Nc1cccnc1)c1cnn2cccnc12,-2,4.6*,4,-0.53,0.00026,-0.4,7304*,1520,+
CCCCCn1c(-c2ccco2)nc2nc3ccccc3nc21,-6,12*,-5,0.012,-0.39,nt,18024*,1828,+
CCOc1cccc(-c2nnc(SCC(=O)Nc3cc(C)ccc3OC)n2N)c1,-52,0.57,6,-0.73,-0.55,0.58,nt,nt,nt
C[C@@]12CCC=C[C@H]1[C@H](c1ccc(/C=C/c3ccccc3)cc1F)N(Cc1ccccc1)C2=O,nt,nt,nt,nt,nt,-0.5,nt,nt,nt
COc1ccc(NC(=O)c2cc(S(=O)(=O)N3CCCCC3)ccc2N2CCCCC2)cn1,nt,nt,10,0.73,0.18,1.1,nt,nt,nt
COc1ccc(NC(=O)CSc2nncn2C)c([N+](=O)[O-])c1,nt,nt,nt,nt,nt,0.35,nt,nt,nt
SMILES,FXIIa mix inh,D1 allo mod,FXIa inh mix,M1 ag,M1 antag,DAT uptake mod,D1 PAM confirm,D1 ag no DA,Isoprot counter
c1ccc2c(c1)nc(NCC1CCCO1)c1nnnn12 (configuration not stated),3,2.9*,3,-0.73,-0.46,0.018,9992*,1484,i
CCS(=O)(=O)n1nc(-c2ccccc2)nc1NCc1ccco1,5,9.8*,-5,-0.057,0.1,-0.27,9056*,1636,+
CCOc1ccccc1NC(=O)Cn1nnc(-c2ccc(OCC)c(OCC)c2)n1,10,29*,4,-0.91,0.12,-0.025,19636*,1656,+
CC(C)C(c1nnnn1Cc1ccc2c(c1)OCO2)N1CCN(c2ccccc2)CC1 (configuration not stated),2,-0.24,8,0.43,-0.34,-0.2,nt,nt,nt
COC(=O)c1ccc(CSc2nc3c(cnn3-c3ccc(Cl)cc3)c(=O)[nH]2)o1,nt,1.5,nt,1.7,0.02,-0.72,nt,nt,nt
CC(C)Sc1nc(N)c2c3c(sc2n1)CN(C)CC3,-1,1.4,-5,-0.6,0.04,nt,nt,nt,nt
CCOc1ccccc1NC(=O)CCSc1nc2n[nH]c(C)c2c(=N)n1-c1ccccc1Cl,-15,3.8*,0,1.6,-0.87,-0.94,11132*,1584,+
CCOC(=O)C(C)Sc1nc2c(c(=O)[nH]c(=O)n2C)n1C/C=C(/C)Cl (configuration not stated),6,9.3*,10,-0.18,0.12,-0.014,12104*,1572,+
CC1CCCCN1c1nc(-c2ccncc2)nc2ccccc12 (configuration not stated),-10,13*,3,-0.27,-0.71,0.11,8444*,1504,+
CCSc1nc2c(c(=O)[nH]c(=O)n2C)n1C/C=C(/C)Cl,8,14*,-6,-0.037,0.26,-0.041,19268*,1408,+
Cc1cc(C)n(CC(=O)n2c3c(c4ccccc42)CCCC3)n1,9,5.7*,0,-0.17,-0.96,-0.96,11600*,1728,i
C=CCNc1nc2ccccc2nc1NS(=O)(=O)c1cccs1,0,6.9*,5,-0.11,0.34,-0.048,11704*,nt,+
Cc1cc2n(n1)C(c1ccc3c(c1)OCO3)Nc1c(C)cccc1-2 (configuration not stated),4,12*,4,1.7,0.51,3.5*,13912*,1536,+
O=C1NCCN1C(=O)N(c1ccccc1)c1ccccc1,9,0.15,2,0.11,0.34,-0.02,nt,nt,nt
CCN1CCc2c(C#N)c(N3CCCCC3)nc(NCc3ccccc3)c2C1,-18,-0.024,6,-2.5,-0.46,3.2,nt,nt,nt
CCOC(=O)c1cccc(Nc2nc(C)cc(C)n2)c1,1,0.69,9,0.13,-1.3,-0.66,nt,nt,nt
CC(C)C(=O)Nc1cccc(C(=O)NCc2ccc3c(c2)OCO3)c1,-3,-0.65,5,0.38,0.24,0.74,nt,nt,nt
COc1ccc(N2CC(C(=O)Nc3nccs3)CC2=O)cc1 (configuration not stated),nt,nt,nt,nt,nt,-0.23,nt,nt,nt

# Screening data: PubChem BioAssay, several laboratories
